Assay results published in the supplement of paper PMC10849652.
About 8,800 targets were measured; listed, in parts, are those with a hit and a random draw of the rest. About 0.5% of all pairs of compound and target were hits. A number with no mark means an inactive call.

Tests used:
Assay in all cases: log2 fold change, soluble protein after heating vs DMSO (PISA); higher = thermal stabilisation; K562 lysate, 10 uM; active = over 0.2 and 3.5 SD of the protein, either way, in both replicates (recomputed)
erlotinib = compound: C#Cc1cccc(Nc2ncnc3cc(OCCOC)c(OCCOC)cc23)c1 [erlotinib]
In short: (§1)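 The values are log-two fold changes in thermal stability compared with solvent controls and come from duplicates. They were obtained by TMTpro 16plex LC-MS/MS, with channel sums equalised, on the supernatant after 21,000xg for 90 min. That supernatant came from crude K562 extract at 1 mg/mL protein treated with 10 μM compound for 30 min, heated for 3 min across 48°C-58°C, pooled and brought to 0.5% NP-40 at 4°C.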

[1] = compound: C/C(=N\NC(=O)C1=CC(=CC=C1)S(=O)(=O)N2CCOCC2)/C3=C(C=CC(=C3)Cl)O
In short: as §1

[2] = compound: C1=CC(=CC=C1C2=NC3=C(N2)C=C(C=C3)C(=O)N)OC4=CC=C(C=C4)Cl
In short: as §1

[3] = compound: C1=CC2=C(C=CC(=C2)/C=C\3/C(=O)NC(=NCC4=CC=CS4)S3)N=C1
In short: as §1

[4] = compound: C1=CC2=NC=CN=C2C=C1/C=C/3\C(=O)NC(=O)S3
In short: as §1

[5] = compound: C1=CC=C(C=C1)C2=NC(=C(N2)C3=CC=NC=C3)C4=CC(=C(C=C4)Cl)O
In short: as §1

[6] = compound: C1=CC=C2C(=C1)C3=NNC4=CC=CC(=C43)C2=O
In short: as §1

[7] = compound: C1CCN(C1)C(=O)NC2=CC=CC(=C2)NC3=NC=C(C(=N3)NCCC4=CN=CN4)Br
In short: as §1

[8] = compound: C1CN(CCC1(CC2=CC=C(C=C2)Cl)N)C3=NC=NC4=C3C=CN4
In short: as §1

IRAK-1-4 Inhibitor I = compound: C1COCCN1CCN2C3=CC=CC=C3N=C2NC(=O)C4=CC(=CC=C4)[N+](=O)[O-] [IRAK-1-4 Inhibitor I]
In short: as §1

UniProt Q00537, sequence (Q00537 whole entry, looked up): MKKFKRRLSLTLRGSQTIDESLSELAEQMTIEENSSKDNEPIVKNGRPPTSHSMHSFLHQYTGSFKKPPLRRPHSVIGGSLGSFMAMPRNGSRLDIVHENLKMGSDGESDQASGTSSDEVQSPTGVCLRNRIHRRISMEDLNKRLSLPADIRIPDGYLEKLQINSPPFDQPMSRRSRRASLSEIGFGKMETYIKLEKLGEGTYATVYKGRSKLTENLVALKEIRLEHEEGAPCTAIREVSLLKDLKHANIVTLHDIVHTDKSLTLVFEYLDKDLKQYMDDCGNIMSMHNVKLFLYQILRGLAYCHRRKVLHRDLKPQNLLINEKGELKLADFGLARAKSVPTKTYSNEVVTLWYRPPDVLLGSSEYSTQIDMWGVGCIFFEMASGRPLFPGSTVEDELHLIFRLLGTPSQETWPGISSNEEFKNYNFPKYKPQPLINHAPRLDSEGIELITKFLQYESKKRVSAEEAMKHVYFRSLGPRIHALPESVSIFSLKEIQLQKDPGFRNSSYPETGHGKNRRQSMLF
UniProt P01024, sequence (P01024 whole entry, looked up): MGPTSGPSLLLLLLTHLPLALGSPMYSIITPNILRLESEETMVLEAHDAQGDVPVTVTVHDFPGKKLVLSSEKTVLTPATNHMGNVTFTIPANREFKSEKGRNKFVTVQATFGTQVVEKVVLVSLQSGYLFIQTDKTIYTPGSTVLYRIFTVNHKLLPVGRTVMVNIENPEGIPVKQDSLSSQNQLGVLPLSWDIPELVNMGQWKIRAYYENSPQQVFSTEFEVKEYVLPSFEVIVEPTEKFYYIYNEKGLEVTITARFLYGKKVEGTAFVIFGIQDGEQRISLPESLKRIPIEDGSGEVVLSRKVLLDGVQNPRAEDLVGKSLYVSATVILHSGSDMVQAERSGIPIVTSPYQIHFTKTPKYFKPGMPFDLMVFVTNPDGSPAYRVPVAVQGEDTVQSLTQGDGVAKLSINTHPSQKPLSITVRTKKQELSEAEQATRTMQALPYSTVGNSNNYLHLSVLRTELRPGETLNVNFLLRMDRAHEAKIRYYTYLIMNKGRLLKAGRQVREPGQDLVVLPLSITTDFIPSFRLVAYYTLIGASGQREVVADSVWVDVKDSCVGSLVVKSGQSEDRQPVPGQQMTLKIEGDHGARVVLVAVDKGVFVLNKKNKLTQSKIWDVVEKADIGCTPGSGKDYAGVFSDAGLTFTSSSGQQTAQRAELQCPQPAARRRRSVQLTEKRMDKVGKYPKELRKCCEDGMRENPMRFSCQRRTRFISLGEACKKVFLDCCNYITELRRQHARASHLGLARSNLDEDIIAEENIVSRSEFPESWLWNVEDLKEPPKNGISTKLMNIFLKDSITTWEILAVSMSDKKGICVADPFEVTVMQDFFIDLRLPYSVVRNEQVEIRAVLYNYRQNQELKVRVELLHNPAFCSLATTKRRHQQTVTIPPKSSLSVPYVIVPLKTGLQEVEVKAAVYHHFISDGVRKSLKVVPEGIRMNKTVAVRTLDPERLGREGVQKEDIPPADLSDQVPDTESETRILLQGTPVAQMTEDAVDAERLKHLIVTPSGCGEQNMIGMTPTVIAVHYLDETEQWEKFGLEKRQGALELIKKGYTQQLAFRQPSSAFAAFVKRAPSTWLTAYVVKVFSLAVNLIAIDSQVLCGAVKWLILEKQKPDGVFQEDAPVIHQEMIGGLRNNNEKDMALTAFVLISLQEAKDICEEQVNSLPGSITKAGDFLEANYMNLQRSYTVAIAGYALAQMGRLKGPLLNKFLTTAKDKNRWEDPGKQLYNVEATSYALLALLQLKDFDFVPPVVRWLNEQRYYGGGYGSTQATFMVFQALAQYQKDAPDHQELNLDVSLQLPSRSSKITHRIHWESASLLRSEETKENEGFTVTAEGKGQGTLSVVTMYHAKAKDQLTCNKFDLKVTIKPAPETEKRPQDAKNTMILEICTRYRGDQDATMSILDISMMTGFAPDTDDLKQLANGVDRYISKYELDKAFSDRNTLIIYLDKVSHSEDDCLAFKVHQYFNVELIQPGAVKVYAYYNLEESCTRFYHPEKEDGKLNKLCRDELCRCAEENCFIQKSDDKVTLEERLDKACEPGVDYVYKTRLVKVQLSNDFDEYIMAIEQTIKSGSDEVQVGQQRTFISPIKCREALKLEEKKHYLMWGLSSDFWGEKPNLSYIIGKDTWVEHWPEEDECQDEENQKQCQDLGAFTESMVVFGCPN
UniProt Q15059, sequence (Q15059 whole entry, looked up): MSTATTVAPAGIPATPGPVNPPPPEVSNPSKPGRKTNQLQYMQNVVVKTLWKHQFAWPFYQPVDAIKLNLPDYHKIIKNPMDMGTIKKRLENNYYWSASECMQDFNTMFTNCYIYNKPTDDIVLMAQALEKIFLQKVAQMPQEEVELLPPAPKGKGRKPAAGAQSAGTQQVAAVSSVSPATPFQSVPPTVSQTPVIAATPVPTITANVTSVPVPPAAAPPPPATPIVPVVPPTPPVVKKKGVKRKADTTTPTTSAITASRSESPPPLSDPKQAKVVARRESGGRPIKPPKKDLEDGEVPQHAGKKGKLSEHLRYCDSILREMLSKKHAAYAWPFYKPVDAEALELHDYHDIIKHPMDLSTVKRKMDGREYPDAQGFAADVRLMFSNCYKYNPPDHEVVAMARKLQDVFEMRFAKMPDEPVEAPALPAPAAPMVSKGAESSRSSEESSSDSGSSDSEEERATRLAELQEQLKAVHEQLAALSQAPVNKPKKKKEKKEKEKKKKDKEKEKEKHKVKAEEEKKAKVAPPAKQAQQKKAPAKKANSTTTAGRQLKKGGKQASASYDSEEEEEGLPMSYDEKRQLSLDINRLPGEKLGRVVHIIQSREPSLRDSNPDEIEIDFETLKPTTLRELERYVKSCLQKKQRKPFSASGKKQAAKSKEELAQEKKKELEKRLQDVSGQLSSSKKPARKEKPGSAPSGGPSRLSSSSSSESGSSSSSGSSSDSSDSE
UniProt Q6P1S2, sequence (Q6P1S2 whole entry, looked up): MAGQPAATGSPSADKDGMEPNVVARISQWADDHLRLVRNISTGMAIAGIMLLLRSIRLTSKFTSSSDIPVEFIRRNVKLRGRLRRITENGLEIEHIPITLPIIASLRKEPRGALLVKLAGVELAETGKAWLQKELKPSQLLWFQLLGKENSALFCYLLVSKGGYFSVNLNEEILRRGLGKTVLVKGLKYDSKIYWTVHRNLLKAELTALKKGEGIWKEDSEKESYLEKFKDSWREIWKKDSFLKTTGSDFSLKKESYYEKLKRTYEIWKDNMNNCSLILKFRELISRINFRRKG
UniProt Q5U623, sequence (Q5U623 whole entry, looked up): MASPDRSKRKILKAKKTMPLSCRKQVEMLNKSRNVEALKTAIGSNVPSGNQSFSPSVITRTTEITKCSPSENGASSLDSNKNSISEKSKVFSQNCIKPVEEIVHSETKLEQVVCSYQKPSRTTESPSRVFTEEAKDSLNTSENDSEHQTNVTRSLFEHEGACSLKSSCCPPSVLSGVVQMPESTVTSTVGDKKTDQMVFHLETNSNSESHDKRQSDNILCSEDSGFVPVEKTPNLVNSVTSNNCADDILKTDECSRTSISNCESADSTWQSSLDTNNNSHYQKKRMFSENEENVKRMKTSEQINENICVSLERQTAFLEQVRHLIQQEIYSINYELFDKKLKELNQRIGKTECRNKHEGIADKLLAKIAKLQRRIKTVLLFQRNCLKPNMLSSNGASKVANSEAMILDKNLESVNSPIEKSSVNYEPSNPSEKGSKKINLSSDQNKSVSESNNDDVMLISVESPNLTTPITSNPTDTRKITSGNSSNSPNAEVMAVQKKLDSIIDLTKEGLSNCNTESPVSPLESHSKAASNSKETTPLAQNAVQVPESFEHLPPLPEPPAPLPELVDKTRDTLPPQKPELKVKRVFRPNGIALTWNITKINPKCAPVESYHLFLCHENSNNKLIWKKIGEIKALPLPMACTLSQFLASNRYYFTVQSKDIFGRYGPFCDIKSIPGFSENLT
UniProt Q9HB09, sequence (Q9HB09 whole entry, looked up): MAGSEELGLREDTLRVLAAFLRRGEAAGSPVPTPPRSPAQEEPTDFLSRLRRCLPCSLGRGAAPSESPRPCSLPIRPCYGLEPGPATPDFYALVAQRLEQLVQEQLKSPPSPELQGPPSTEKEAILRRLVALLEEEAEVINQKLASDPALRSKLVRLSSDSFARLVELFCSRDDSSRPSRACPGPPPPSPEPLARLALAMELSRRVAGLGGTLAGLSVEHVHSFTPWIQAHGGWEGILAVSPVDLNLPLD
UniProt Q13825, sequence (Q13825 whole entry, looked up): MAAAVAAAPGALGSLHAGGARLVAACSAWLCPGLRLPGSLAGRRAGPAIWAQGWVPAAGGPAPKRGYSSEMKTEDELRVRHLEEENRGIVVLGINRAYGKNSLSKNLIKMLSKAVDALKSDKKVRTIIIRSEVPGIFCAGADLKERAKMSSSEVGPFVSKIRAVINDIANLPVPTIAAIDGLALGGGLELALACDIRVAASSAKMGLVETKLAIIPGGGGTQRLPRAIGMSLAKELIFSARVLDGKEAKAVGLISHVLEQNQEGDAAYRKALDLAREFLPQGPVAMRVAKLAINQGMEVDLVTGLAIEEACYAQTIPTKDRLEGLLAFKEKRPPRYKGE
UniProt O95674, sequence (O95674 whole entry, looked up): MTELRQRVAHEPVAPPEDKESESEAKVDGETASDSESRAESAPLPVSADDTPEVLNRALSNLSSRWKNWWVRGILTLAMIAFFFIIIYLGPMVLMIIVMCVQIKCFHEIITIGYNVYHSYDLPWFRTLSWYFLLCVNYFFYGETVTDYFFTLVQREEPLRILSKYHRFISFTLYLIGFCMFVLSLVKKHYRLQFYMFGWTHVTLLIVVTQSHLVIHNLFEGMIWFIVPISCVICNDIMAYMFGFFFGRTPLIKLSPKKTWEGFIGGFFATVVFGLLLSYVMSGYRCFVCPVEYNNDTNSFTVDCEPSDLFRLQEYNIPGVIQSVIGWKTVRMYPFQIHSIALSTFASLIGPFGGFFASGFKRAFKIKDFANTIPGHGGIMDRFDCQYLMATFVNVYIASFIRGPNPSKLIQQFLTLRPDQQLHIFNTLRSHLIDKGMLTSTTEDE
UniProt A8MTT3, sequence (A8MTT3 whole entry, looked up): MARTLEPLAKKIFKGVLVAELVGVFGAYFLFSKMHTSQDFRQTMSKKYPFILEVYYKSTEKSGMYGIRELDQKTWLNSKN

| Target | log2 fold change (erlotinib) | log2 fold change [1] | log2 fold change [2] | log2 fold change [3] | log2 fold change [4] | log2 fold change [5] | log2 fold change [6] | log2 fold change [7] | log2 fold change [8] | log2 fold change (IRAK-1-4 Inhibitor I) |
| --- | --- | --- | --- | --- | --- | --- | --- | --- | --- | --- |
| AUH (UniProt Q13825) | 0.003 | -0.031 | 0.083 | -0.042 | 0.111 | 0.027 | -0.035 | 0.026 | -0.045 | -0.008 |
| CDK5 (UniProt Q00535) | -0.018 | -0.065 | 0.126 | -0.041 | -0.023 | 0.01 | – | 0.367 | 0.004 | 0.033 |
| BCORL1 isoform 3 (UniProt Q5H9F3) | 0.002 | -0.015 | 0.15 | -0.117 | – | 0.004 | -0.115 | -0.114 | -0.005 | – |
| BRD3 (UniProt Q15059) | -0.005 | 0.084 | -0.065 | 0.004 | -0.033 | – | -0.013 | -0.001 | 0.036 | – |
| CCDC47 (UniProt Q96A33) | 0.02 | 0.003 | -0.071 | 0.009 | 0.022 | -0.03 | -0.093 | -0.007 | 0.024 | 0.003 |
| CDS2 (UniProt O95674) | -0.023 | 0.004 | -0.087 | -0.008 | -0.011 | 0.079 | -0.027 | -0.056 | 0.01 | 0.214 (active) |
| C3 (UniProt P01024) | 0.016 | -0.031 | 0 | 0.004 | -0.036 | 0.151 | -0.061 | -0.042 | 0.01 | -0.014 |
| BCL2L12 (UniProt Q9HB09) | 0.055 | -0.067 | -0.01 | -0.056 | 0.119 | -0.111 | 0.144 | 0.162 | 0.015 | 0.002 |
| CDK9 isoform 2 (UniProt P50750) | -0.055 | -0.054 | 0.195 | 0.019 | 0.02 | -0.01 | 0.019 | 0.102 | 0.005 | -0.002 |
| CDCA8 (UniProt Q53HL2) | 0.112 | 0.054 | 0.009 | -0.071 | -0.12 | – | -0.246 | -0.01 | -0.054 | – |
| BUD23 isoform 3 (UniProt O43709) | 0.074 | -0.046 | 0.009 | -0.008 | -0.097 | -0.02 | -0.01 | -0.026 | -0.033 | -0.017 |
| CCNH (UniProt P51946) | 0.018 | -0.018 | 0.074 | -0.055 | -0.029 | 0 | -0.021 | -0.047 | 0.012 | -0.005 |
| BRAF (UniProt P15056) | -0.05 | -0.101 | -0.04 | 0.013 | -0.008 | – | 0 | -0.007 | 0.027 | -0.005 |
| CARD11 (UniProt Q9BXL7) | -0.03 | -0.051 | 0.016 | 0.061 | -0.168 | -0.048 | -0.022 | -0.042 | 0.013 | -0.01 |
| CDK17 isoform 2 (UniProt Q00537) | -0.156 | -0.007 | 0.173 | 0.099 | -0.114 | 0.005 | 0.046 | 0.124 | 0.068 | 0.055 |
| CEP41 (UniProt Q9BYV8) | -0.068 | -0.125 | 0.006 | -0.007 | 0.016 | – | 0.019 | -0.035 | 0.03 | – |
| BAG4 (UniProt O95429) | -0.036 | 0.046 | 0.075 | -0.017 | 0.004 | -0.038 | 0.021 | 0.047 | 0.017 | 0 |
| CDK8 (UniProt P49336) | -0.012 | -0.059 | 0.028 | -0.128 | 0.068 | 0.004 | 0.128 | – | – | 0.029 |
| ATXN2 (UniProt F8WB05) | 0.073 | -0.082 | 0.09 | -0.191 | -0.063 | -0.011 | -0.083 | -0.036 | 0.055 | -0.157 |
| CEBPZOS (UniProt A8MTT3) | -0.038 | 0.013 | 0.004 | 0.003 | – | -0.014 | 0.006 | -0.011 | 0.005 | -0.015 |
| CASP9 (UniProt P55211) | -0.007 | 0.008 | 0.008 | 0.03 | 0.069 | -0.002 | -0.008 | 0.014 | 0.006 | 0.034 |
| CDC42BPA isoform 6 (UniProt Q5VT25) | -0.007 | 0.077 | -0.086 | 0.011 | -0.012 | -0.029 | -0.09 | -0.032 | -0.006 | -0.038 |
| ATF7IP2 (UniProt Q5U623) | 0.012 | -0.034 | 0.086 | 0.026 | -0.069 | -0.027 | -0.132 | – | – | 0.027 |
| CARHSP1 (UniProt Q9Y2V2) | 0.011 | 0.022 | -0.033 | -0.06 | 0.006 | -0.026 | 0.027 | 0.01 | 0.011 | 0.024 |
| CDK5RAP3 isoform 4 (UniProt Q96JB5) | 0.009 | -0.068 | -0.011 | -0.018 | 0.031 | -0.002 | -0.014 | -0.016 | 0.016 | 0.022 |
| BLOC1S6 (UniProt Q9UL45) | -0.008 | 0.007 | 0.029 | 0.027 | 0.001 | 0.002 | -0.004 | 0.093 | -0.01 | -0.031 |
| ATXN2 (UniProt Q99700) | 0.007 | -0.015 | 0.063 | -0.006 | -0.041 | -0.005 | -0.022 | 0.026 | 0.014 | 0.016 |
| C3orf33 (UniProt Q6P1S2) | 0.195 | -0.205 | 0.209 | -0.124 | 0.068 | 0.032 | 0.123 | – | – | -0.281 |
| C16orf70 (UniProt Q9BSU1) | 0.023 | 0.194 | -0.06 | 0.271 (active) | 0.033 | -0.128 | -0.193 | 0.016 | 0.055 | -0.021 |
